Measurements published in PubChem BioAssay AID1159580 (chemical genetic matrix, 2015).
Out of some 5,500 compounds screened, about 2,000 (36%) were called active. Roughly 18% stayed inconclusive and do not appear here. Cut-off read from the data, not from the text of the source: active = normalized growth mostly below about 0.91 (no sharp cut-off); inconclusive = no clear call, values can overlap the other calls; inactive = mostly above about 0.92. The list shows a part of the results.

Test: chemical genetic growth profiling, strain panel (AID 1159580);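 note: tested at 20 µM; growth read once vehicle control cultures reached saturation at 30 °C; 1 = growth at the plate median or of vehicle wells; lower values mean less growth of the strain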
Settings: S. cerevisiae deletion strains, growth OD
[1] = locus YHR030C, strain SLT2, hits give low values
[2] = locus YHR079C, strain IRE1, hits give low values
[3] = locus YJL095W, strain BCK1, hits give low values
[4] = locus YJR066W, strain TOR1, hits give low values
[5] = locus YLR113W, strain HOG1, hits give low values
[6] = locus YNL183C, strain NPR1, hits give low values
[7] = locus YOR231W, strain MKK1, hits give low values
[8] = locus YPL256C, strain CLN2, hits give low values

Measured: normalized growth

CC(=O)OCC(=O)[C@@]1(O)CCC2C3CCC4=CC(=O)C=C[C@]4(C)[C@@]3(F)[C@@H](O)C[C@@]21C (stereo partly drawn)
inactive: [1] 1.07 | [2] 1.07 | [3] 1.01 | [4] 1 | [5] 0.999 | [6] 0.993 | [7] 1.05 | [8] 1.06

O=C(/C=C/C(=O)Oc1ccccc1C(=O)O)Oc1ccccc1C(=O)O
inactive: locus YAL021C, strain ccr4, hits give low values 0.961 | locus YAL026C, strain drs2, hits give low values 0.988 | locus YAL030W, strain snc1, hits give low values 0.992 | locus YBL061C, strain skt5, hits give low values 0.983 | locus YBR009C, strain hhf1, hits give low values 0.991 | locus YBR023C, strain chs3, hits give low values 0.994 | locus YBR171W, strain sec66, hits give low values 0.962 | locus YBR231C, strain swc5, hits give low values 0.984 | locus YBR279W, strain paf1, hits give low values 0.978 | locus YCL011C, strain gbp2, hits give low values 0.989 | locus YCL016C, strain dcc1, hits give low values 0.971 | locus YCL061C, strain MRC1, hits give low values 0.995 | locus YCL069W, strain vba3, hits give low values 0.99 | locus YCR088W, strain abp1, hits give low values 0.987 | locus YDL005C, strain med2, hits give low values 0.976 | locus YDL040C, strain nat1, hits give low values 0.992 | locus YDR001C, strain nth1, hits give low values 0.972 | locus YDR069C, strain doa4, hits give low values 0.98 | locus YDR137W, strain rgp1, hits give low values 0.969 | locus YDR159W, strain sac3, hits give low values 0.971 | locus YDR195W, strain ref2 0.976 | locus YDR297W, strain sur2, hits give low values 0.987 | locus YDR334W, strain swr1, hits give low values 0.99 | locus YDR335W, strain msn5, hits give low values 0.986 | locus YDR392W, strain spt3, hits give low values 0.995 | locus YEL003W, strain gim4, hits give low values 0.995 | locus YEL037C, strain rad23, hits give low values 0.998 | locus YEL061C, strain CIN8 (second series), hits give low values 0.981 | locus YER015W, strain faa2, hits give low values 0.992 | locus YER016W, strain bim1, hits give low values 0.971 | locus YER111C, strain swi4, hits give low values 0.975 | locus YER155C, strain BEM2 (second series), hits give low values 0.998 | locus YFR010W, strain ubp6, hits give low values 0.991 | locus YGL167C, strain pmr1, hits give low values 0.976 | locus YGL173C, strain kem1, hits give low values 1 | locus YGL227W, strain vid30, hits give low values 0.962 | locus YGL240W, strain doc1, hits give low values 0.984 | locus YGL253W, strain hxk2, hits give low values 0.995 | locus YHR013C, strain ard1, hits give low values 0.984 | locus YHR027C, strain rpn1, hits give low values 0.979 | [1] 1.01 | [2] 1.02 | locus YHR142W, strain chs7, hits give low values 0.974 | locus YJL092W, strain hpr5, hits give low values 0.989 | locus YJL095W, strain BCK1 (second series), hits give low values 0.992 | [3] 1.02 | locus YJL115W, strain asf1, hits give low values 0.968 | locus YJL129C, strain trk1, hits give low values 0.964 | locus YJL154C, strain vps35, hits give low values 0.996 | locus YJL164C, strain tpk1, hits give low values 0.99 | locus YJL166W, strain qcr8, hits give low values 0.997 | [4] 0.975 | locus YKL160W, strain elf1, hits give low values 0.981 | locus YKR026C, strain gcn3, hits give low values 0.968 | locus YKR091W, strain srl3, hits give low values 0.978 | locus YLL001W, strain dnm1, hits give low values 0.999 | locus YLL026W, hits give low values 0.961 | locus YLL041C, strain sdh2, hits give low values 0.987 | locus YLR027C, strain aat2, hits give low values 0.985 | [5] 0.987 | locus YLR221C, strain rsa3, hits give low values 1 | locus YLR258W, strain gsy2, hits give low values 0.988 | locus YLR262C, strain YPT6 (second series), hits give low values 0.996 | locus YLR320W, strain mms22, hits give low values 1.01 | locus YLR342W, strain FKS1, hits give low values 0.983 | locus YLR357W, strain rsc2, hits give low values 0.987 | locus YLR370C, strain arc18, hits give low values 0.994 | locus YLR384C, strain iki3, hits give low values 0.976 | locus YML120C, strain ndi1, hits give low values 0.974 | locus YMR058W, strain fet3, hits give low values 0.984 | locus YMR125W, strain sto1, hits give low values 0.967 | locus YMR129W, hits give low values 0.973 | locus YMR205C, strain PFK2, hits give low values 0.964 | locus YMR231W, strain pep5, hits give low values 0.979 | locus YNL071W, strain lat1, hits give low values 1 | [6] 0.976 | locus YNL209W, strain ssb2, hits give low values 0.971 | locus YNL248C, strain rpa49, hits give low values 0.985 | locus YNL322C, strain KRE1 (second series), hits give low values 0.93 | locus YNR049C, strain mso1, hits give low values 0.985 | locus YOR001W, strain rrp6, hits give low values 1 | locus YOR070C, strain gyp1, hits give low values 0.978 | locus YOR080W, strain dia2, hits give low values 0.98 | locus YOR083W, strain WHI5, hits give low values 0.935 | locus YOR106W, strain vam3, hits give low values 0.953 | [7] 1.01 | locus YOR265W, strain rbl2, hits give low values 0.979 | locus YOR270C, strain vph1, hits give low values 1.02 | locus YOR290C, strain snf2, hits give low values 0.98 | locus YPL051W, strain arl3, hits give low values 0.984 | locus YPL078C, strain atp4, hits give low values 0.984 | locus YPL106C, strain sse1, hits give low values 0.973 | locus YPL240C, strain hsp82, hits give low values 0.968 | [8] 1

CC(/C=C/c1ccccc1)=N/OC(=O)c1ccccc1Cl
inactive: locus YAR019C, strain CDC15, hits give low values 0.967 | locus YBL105C, strain PKC1, hits give low values 0.97 | locus YBR135W, strain CKS1, hits give low values 0.974 | locus YBR136W, strain MEC1, hits give low values 0.969 | locus YBR160W, strain CDC28, hits give low values 0.97 | locus YDL017W, strain CDC7, hits give low values 0.976 | locus YDL028C, strain MPS1, hits give low values 0.981 | locus YDL101C, strain DUN1, hits give low values 0.976 | locus YDL108W, strain KIN28, hits give low values 0.982 | locus YDL132W, strain cdc53, hits give low values 0.978 | locus YDL214C, strain PRR2, hits give low values 0.902 | locus YDR052C, strain DBF4, hits give low values 0.981 | locus YDR054C, strain cdc34, hits give low values 0.96 | locus YDR226W, strain ADK1, hits give low values 0.979 | locus YDR477W, strain SNF1, hits give low values 0.911 | locus YER123W, strain YCK3, hits give low values 0.876 | locus YER133W, strain GLC7, hits give low values 0.917 | locus YFL009W, strain cdc4, hits give low values 0.974 | locus YFL029C, strain CAK1, hits give low values 0.969 | locus YFR003C, strain YPI1, hits give low values 0.97 | locus YFR019W, strain FAB1, hits give low values 0.936 | locus YFR028C, strain CDC14, hits give low values 0.969 | locus YGR040W, strain KSS1, hits give low values 0.887 | locus YGR052W, strain FMP48, hits give low values 0.949 | locus YGR092W, strain DBF2, hits give low values 0.874 | [1] 0.899 | [2] 0.888 | locus YHR082C, strain KSP1, hits give low values 0.96 | locus YHR205W, strain SCH9, hits give low values 0.864 | locus YIL147C, strain SLN1, hits give low values 0.974 | [3] 0.903 | locus YJL128C, strain PBS2, hits give low values 0.955 | locus YJL157C, strain FAR1, hits give low values 0.879 | locus YJR016C, strain ILV3, hits give low values 0.978 | locus YJR066W, strain TOR1 (second series), hits give low values 0.795 | [4] 0.963 | locus YKL048C, strain ELM1, hits give low values 0.936 | locus YKL067W, strain YNK1, hits give low values 0.907 | locus YKL101W, strain HSL1, hits give low values 0.902 | locus YKL193C, strain SDS22, hits give low values 0.974 | locus YKL203C, strain TOR2, hits give low values 0.954 | locus YLR133W, strain CKI1, hits give low values 0.896 | locus YLR403W, strain SFP1, hits give low values 0.86 | locus YML070W, strain DAK1, hits give low values 0.849 | locus YMR001C, strain CDC5, hits give low values 0.97 | locus YMR205C, strain PFK2 (second series), hits give low values 0.917 | locus YMR277W, strain FCP1, hits give low values 0.966 | locus YNL006W, strain LST8, hits give low values 0.984 | locus YNL020C, strain ARK1, hits give low values 0.905 | locus YNL161W, strain CBK1, hits give low values 0.968 | [6] 0.903 | locus YNL207W, strain RIO2, hits give low values 0.965 | locus YNL222W, strain SSU72, hits give low values 0.984 | locus YNL307C, strain MCK1 (second series), hits give low values 0.899 | locus YOL078W, strain AVO1, hits give low values 0.975 | locus YOL136C, strain PFK27, hits give low values 0.849 | locus YOR061W, strain CKA2, hits give low values 0.9 | locus YOR119C, strain RIO1, hits give low values 0.961 | [7] 0.84 | locus YOR329C, strain SCD5, hits give low values 0.974 | locus YPL031C, strain PHO85, hits give low values 0.909 | locus YPL153C, strain RAD53, hits give low values 0.896 | locus YPL204W, strain HRR25, hits give low values 0.897 | locus YPL209C, strain IPL1, hits give low values 0.966 | locus YPR025C, strain CCL1, hits give low values 0.977 | locus YPR106W, strain ISR1, hits give low values 0.964 | locus YPR111W, strain DBF20, hits give low values 0.961 | strain NNK1, hits give low values 0.963 | strain TSCII, hits give low values 0.961
active: [5] 0.734 | [8] 0.806
